# Test results as given in PubChem BioAssay AID2551 (National Center for Advancing Translational Sciences (NCATS), 2010).
# Among all 310,000 compounds or so, about 17,000 (5.5%) were called active. Inconclusive results (about 11%) are left out. The full list was thinned out, with actives kept by preference. Unmarked numbers belong to inactive results. Calls follow the shape of the dose curve; as a rule, active = well fitted inhibition curve with a large enough effect; inconclusive = small, poorly fitted or top-dose-only effect, or effect the other way; inactive = no such curve, though single readings can be large or run the other way.
# Molecular target: Nuclear receptor ROR-gamma (Mus musculus) (UniProt P51450)
# Assay: qHTS for inhibitors of ROR gamma transcriptional activity; also: nearly all actives have a fitted effect of over 60% in size
# Settings: Drosophila S2 Gal4-RORgamma UAS-luciferase reporter, 20 h; series mostly up to 53.6 µM; activity change, negative = inhibition: at the top concentration
# Source text: NIH Molecular Libraries Probe Production Network [MLPCN] NIH Chemical Genomics Center [NCGC] MLPCN Grant: R03 DA026211-01 Assay Provider: Dan Littman, New York University Assay Overview: The retinoic acid-related orphan receptor (ROR) gamma is a transcription factor that has a central role in the differentiation of Th17 cells, a subset of T helper cells that secrete the inflammatory cytokines IL-17, IL-17F, and IL-22. Th17 cells have been implicated in graft versus host disease, autoimmune disease and asthma. ROR gamma is induced in naive T helper cells in the presence of TGF-beta combined with IL-6, IL-21, or IL-23, and thereafter directs the expression of the Th17 lineage cytokines. To study the mechanism of action of ROR gamma, an insect cell-based assay was screened. This Drosophila Schneider cell line was stably transfected with two vectors: a gene expressing a fusion of the Gal4 DNA binding domain and ROR gamma transactivation domain under the control of the metallothionine promoter and a Photinus luciferase reporter regulated by the Gal4 binding site enhancer, UAS. […] Small molecule inhibitors of ROR gamma activity are detected by a decrease in luciferase reporter activity.
# Assay Protocol Summary: For screening, 600 cells in 4 uL/well were dispensed into white solid 1536-well plates (Grenier) using a solenoid-based dispenser. Following transfer of 23 nL compound or DMSO vehicle by a pin tool, the plates were incubated 1 hr at ambient temperature, and 1 uL/well copper sulfate (700 uM final concentration) was added. The plates were centrifuged 15 s at 1000 RPM and incubated 20 hr at ambient temperature. After addition of 1.5 uL Photinus luciferase detection reagent, the plates were incubated 10 min at ambient temperature and then read by an ViewLux (Perkin Elmer) to detect luminescence. Keywords: NIH Roadmap, MLPCN, MLI, MLSMR, qHTS, NCGC, qHTS, nuclear hormone receptor, retinoic acid-related orphan receptor, ROR gamma
# % is scaled to controls: 0 for no effect and ±100 for the full control effect; potency is read from the fitted curve at half-maximal effect.
# Nuclear receptor ROR-gamma (Mus musculus), sequence (P51450 whole entry, looked up): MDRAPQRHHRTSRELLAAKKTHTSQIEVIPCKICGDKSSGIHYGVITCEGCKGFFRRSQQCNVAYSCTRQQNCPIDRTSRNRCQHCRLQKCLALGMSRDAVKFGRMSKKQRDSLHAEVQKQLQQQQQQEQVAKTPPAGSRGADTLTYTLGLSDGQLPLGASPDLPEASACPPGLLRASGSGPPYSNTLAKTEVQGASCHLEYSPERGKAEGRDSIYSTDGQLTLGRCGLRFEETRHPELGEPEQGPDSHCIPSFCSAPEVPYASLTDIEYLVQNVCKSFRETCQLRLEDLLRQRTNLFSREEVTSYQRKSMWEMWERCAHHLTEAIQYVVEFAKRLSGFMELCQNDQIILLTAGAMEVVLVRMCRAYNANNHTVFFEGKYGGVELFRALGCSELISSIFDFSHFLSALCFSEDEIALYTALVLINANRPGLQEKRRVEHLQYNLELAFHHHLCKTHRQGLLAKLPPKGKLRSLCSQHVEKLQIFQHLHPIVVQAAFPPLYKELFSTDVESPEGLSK
Structure (SMILES),Potency,"activity change, negative = inhibition"
COc1cc(/C=C2/C(=O)ON=C2C)ccc1OCc1ccccc1F,10 µM (active),–
O=C(NC(=S)N1CCN(Cc2ccccc2)CC1)c1ccccc1,1 µM (active),–
S=C(c1ccc(-c2ccccc2)o1)N1CCCCC1,10 µM (active),–
COc1ccc(CN2CCCC(N3CCc4ccccc4C3)C2)c(O)c1 (stereo not given),–,6.04%
CCN1CCN(C(c2cccnc2)c2cc(Cl)c3cccnc3c2O)CC1 (stereo not given),2.82 µM (active),–
CCOc1ccc2[nH]c3nc(SCC(=O)NC4CCCC4)nnc3c2c1,–,-11.8%
COc1ccc(N(CC(=O)Nc2ccc(F)c(F)c2)S(=O)(=O)c2c(C)[nH]c(=O)[nH]c2=O)cc1,–,1.07%
C/C(=N/NC(=O)c1ccncc1)c1ccc2c(c1)OCO2,–,32.9%
CC(=O)Oc1ccc2c(=O)oc(-c3ccc([N+](=O)[O-])cc3)nc2c1,–,-18.3%
CC(=O)NN1C(=O)c2ccccc2NC1c1ccccc1 (stereo not given),–,1.65%
COc1cccc(NC(=O)NCCN2CCCCC2)c1,–,-0.679%
CCOc1ccccc1CNS(=O)(=O)c1cc(-c2cc(C)no2)ccc1C,–,-15.7%
Cc1cccc(-c2nc3ccc(C(=O)NCCN4CCN(C)CC4)cc3nc2-c2cccc(C)c2)c1,12.6 µM (active),–
COc1ccc(C(=O)N2CCCN(C)CC2)c(OC)c1,–,21.7%
O=C(CSc1cccc2cccnc12)N/N=C/c1cccnc1,7.08 µM (active),–
COc1ccc(NC(=O)CN2C(=O)CSc3ccc(S(=O)(=O)N4CCC(C)CC4)cc32)cc1,–,-3.43%
CC(C)(C)Nc1nc(-c2ccccn2)nc2ccccc12,1.41 µM (active),–
Nc1cc(N)nc(SCc2cccc(F)c2)n1,–,19.2%
Cc1cc2occ(CC(=O)NNC(=O)c3ccccc3F)c2cc1C,–,18.8%
OC1CSc2nc3ccccc3n2C1 (stereo not given),–,2.37%
CC1CC(=O)Nc2ccccc2N1S(=O)(=O)c1cccs1 (stereo not given),–,-18.1%
O=C(c1ccccc1F)N1CCN(S(=O)(=O)c2ccc(Br)cc2)CC1,–,-0.802%
CCOC(=O)C1(Cc2ccccc2C)CCCN(C(=O)CCc2c(C)noc2C)C1 (stereo not given),–,-5.53%
Cc1ccc(CNC(=O)CCS(=O)(=O)c2ccc3c(c2)CC(C)N3C(=O)C2CC2)o1 (stereo not given),–,-5.1%

Structure (SMILES),Potency,"activity change, negative = inhibition"
O=C(CN1C(=O)C2C3C=CC(C3)C2C1=O)Nc1nc(-c2ccccn2)cs1 (stereo not given),–,-0.0112%
O=C(Nc1ccc(NC(=O)c2cccs2)cn1)c1ccco1,11.2 µM (active),–
CCOc1ccc(-n2c(SCC(=O)OC)nc3sc4c(c3c2=O)CCN(C)C4)cc1,–,2.83%
CCOC(=O)c1cccc(NS(=O)(=O)c2c(C(=O)N3CCCCCC3)c(C)n(C)c2C)c1,–,-17.4%
Cc1cc(-c2ccc(C)c(S(=O)(=O)NCCCN(Cc3ccccc3)C(C)C)c2)on1,–,-8.59%
C=CCNC(=S)NNC(=O)c1cc(Cl)ccc1OC,–,27.5%
COc1ccc(Sc2nc(-c3ccccc3)ncc2OC)cc1,–,3.03%
COC(=O)C1=C(C)N(C)C(=S)NC1c1ccccc1 (stereo not given),–,-2.63%
COc1ccccc1-c1nnc(SCC(=O)N2CC(C)CC(C)C2)o1 (stereo not given),–,-17.1%
COc1cc(OC)c(NS(=O)(=O)c2cn(C)cn2)cc1Cl,–,-31.2%
CCOC(=O)N1CCN(Cc2nc(Cc3cccc(C(F)(F)F)c3)no2)CC1,–,28.2%
Cc1ccccc1NC(=O)CSc1ccc2nnc(-c3ccccn3)n2n1,–,-29.6%
O=C(c1ccc(Cl)c(S(=O)(=O)N2CCCCC2)c1)N1CCCCCC1,–,3.79%
Cc1c(Cl)cccc1NC(=O)NCc1ccc(C)n1C,–,-21.2%
O=C(NCc1ccccc1)C(c1ccccc1)N(C(=O)c1csnn1)c1ccc(F)cc1 (stereo not given),–,-15.3%
CCOC(=O)c1c(NC(=O)c2ccc(N3CCOCC3)c([N+](=O)[O-])c2)sc(C)c1C,–,-0.447%
C=CCn1c(SCC(=O)NC23CC4CC(CC(C4)C2)C3)nc(O)cc1=O,–,34%
Cc1ccc(C)c(-n2ccnc2SCC(N)=O)c1,–,10.4%
CC(=N\NC(=O)c1cc(Br)ccc1O)/C(=N/O)C(=O)Nc1ccccc1,7.94 µM (active),–
Cc1ccc(C(=O)N/C(=C\c2cn(S(=O)(=O)N(C)C)c3ccccc23)C(=O)N2CCCC2)cc1,–,12.2%
CCn1c(SCc2cccc(C(=O)O)c2)nnc1-c1ccc(Cl)cc1,–,-0.312%
COc1ccc(N=Nc2ccc(O)c(P(=O)(c3ccccc3)c3ccccc3)c2)cc1,–,16%
CC1=C(C(=O)NC2CC(C)(C)Cc3c2cnn3-c2ccc(C)cc2)OCCO1 (stereo not given),–,32.5%
CCOC(=O)c1ccc2[nH]c3c(c2c1)CCCC3NC=O (stereo not given),–,8.7%

Structure (SMILES),Potency,"activity change, negative = inhibition"
O=C(Oc1ccc(-c2nc(-c3ccccn3)no2)cc1)c1ccccc1,–,1.49%
CCOc1ccc(NC(=O)C2CCN(C(=O)N3CCOc4ccccc43)CC2)cc1,–,20.2%
CC1CCN(C(=S)c2ccc(-c3ccc(Cl)cc3Cl)o2)CC1,15.8 µM (active),–
CC1CN(C(=O)CCC(=O)NC2CCN(Cc3ccccc3)CC2)c2ccccc2O1 (stereo not given),–,-2.46%
CC1(C)Cc2c(sc(NC(=O)C(=O)NCC3CCCO3)c2C(=O)O)CO1 (stereo not given),–,-26%
CCOC(=O)c1c(C)[nH]c2c1-c1ccccc1C(=O)C2=O,3.55 µM (active),–
O=S(=O)(c1ccc(Cl)s1)N1CCC2(CC1)OCCO2,–,3.72%
CC(C)[C@H](NC(=O)N1CCn2c1nc1ccccc12)C(=O)NCCc1ccccc1,–,36.9%
Cc1cc(N/N=C/c2ccccc2F)c2ccccc2n1,–,-16.8%
COc1ccccc1CNC(=O)c1ccc(CS(=O)(=O)c2ccccc2)o1,–,28.3%
COc1cccc2c(C)c(C(=O)O)[nH]c12,2 µM (active),–
Cc1ccc(NC(=O)c2cc3ccccc3o2)cc1,–,-8.5%
C/C(=N\NC(N)=S)c1ccncc1,–,-38.1%
Cc1cc(NC(=O)CSc2nnnn2-c2ccc(F)cc2)no1,–,-1.67%
CCC1=Nc2cc(C(=O)NCCCN3CCOCC3)ccc2Sc2ccc(Br)cc21,–,2.37%
CC(c1ccccn1)N(C)C(=O)c1ccc2nc(Cc3cccc(Cl)c3)oc2c1 (stereo not given),–,1.45%
O=C(Cn1ccc2cc(S(=O)(=O)N3CCCC3)ccc21)NCc1ccccc1,–,4.66%
O=C(NC1CCN(S(=O)(=O)c2ccc(F)cc2)CC1)c1ccccc1,–,-28.7%
O=c1oc(/C=C/c2ccccc2)nc2ccccc12,–,0.954%
Cc1ccc(CN(Cc2cccnc2)C(=S)Nc2cc(Cl)ccc2C)cc1,3.16 µM (active),–
Clc1ccc(-c2ncc3ccccn23)c(Cl)c1,–,-10.1%
CCOC(=O)c1c(NC(=O)CCl)sc(C(=O)N(CC)CC)c1C,20 µM (active),–
